Compound activity (PubChem)
Only some compounds are listed: those with a hit (about 8% of all), similar ones and a draw of the others.
Lassa entry – inhibitors of Lassa virus binding or entry into cells. Lassa virus pseudotyped entry inhibition, cell-based qHTS. Potency, µM (series often up to 49.2 µM), inactives show top-dose activity change, negative = inhibition, actives largely listed as inhibitors. hit rate 4.1% among 18,000
Marburg entry – Marburg virus entry inhibition; Marburg virus pseudotype entry/binding inhibition, cell-based; Potency, µM (highest dose often 49.2 µM), for the others: at the top dose activity change, negative = inhibition, usual class: inhibitors; hit rate 6.5% among 18,000; AID 720532
An asterisk follows results filed as active; ! = a repeat was not active; [ ] = remark or other dose. The call rests on the fitted dose curve; tested in HEK293 cells. On the % scale 0 is the no-effect control and ±100 the full control effect; potency means the concentration at half of the fitted maximal effect.

`C=C1C(=O)[C@]23[C@H](O)[C@H]1CC[C@H]2[C@@]12COC3(O)[C@H](O)[C@@H]1C(C)(C)CC[C@@H]2O` gave Lassa entry inconclusive and Marburg entry 17.8µM*.
Screening CC(C)c1c(C(=O)NCCN2CCOCC2)cnn1-c1nccc(-c2cccs2)n1 returned Lassa entry -10.8% and Marburg entry -0.6%.
CCOC(=O)C1=CN(CCNC(=O)OC(C)(C)C)C(=O)NC1c1ccccc1 (configuration not stated) was read as Lassa entry -15.2%[8.59 µM] and Marburg entry 20.7%[8.59 µM].
For COc1cc([C@@H]2c3cc4c(cc3C(O[C@@H]3O[C@@H]5CO[C@@H](C)O[C@H]5[C@H](O)[C@H]3O)C3COC(=O)[C@@H]32)OCO4)cc(OC)c1OP(=O)(O)O (some centres not stated) the results were Lassa entry 3.16µM* and Marburg entry 2.82µM*.
`CN(C)CCOC1=Cc2ccccc2Sc2ccc(Cl)cc21` gave Lassa entry inconclusive and Marburg entry 12.6µM*.
`C#CC1(O)C(OC)=CC2C(=O)C1C(c1ccccc1)C2C` (configuration not stated) gave Marburg entry -3.5%[8.59 µM].
`CC(C)=CCCC1(C)C=Cc2c(O)c3c(c(CC=C(C)C)c2O1)OC12C(=CCCC1C(C)(C)O[C@@]2(C/C=C(\C)C(=O)O)C(=O)O)C3=O` (some centres not stated) gave Lassa entry -0.2% and Marburg entry -5.7%.
`C/C(=C\c1ccco1)CN1CCOc2ccc(CN3CCC(Oc4cccnc4)CC3)cc2C1` gave Lassa entry 1.7% and Marburg entry inconclusive.
For CC1(C)CN(CCc2ccccc2)C(=O)[C@@H]1CC(=O)Nc1ccccc1 the results were Lassa entry 20.0% and Marburg entry 3.6%.
`CCOC(=O)OC[C@H]1O[C@H](c2ccc(C(C)=O)cc2)C=C[C@H]1Oc1ccc(-c2ccccc2)cc1` gave Marburg entry 2.8%[8.59 µM].
Cc1ccc(C)c(S(=O)(=O)NCc2nc(N3CCCC3)c3cc(Cl)ccc3n2)c1 was read as Lassa entry -14.0% and Marburg entry inconclusive.
CCC[C@H]1CN(Cc2cccnc2)C(=O)[C@H]1CC(=O)Nc1ccc(Br)cc1 was read as Lassa entry 11.5% and Marburg entry 27.8%.
Screening COc1ccc(-c2cc3ccccc3c(=O)o2)cc1 returned Lassa entry 38.4% and Marburg entry 44.0%.
For COc1c2c(cc3c1OCO3)CCN(C)C2 the results were Lassa entry -2.5%[17.8 µM] and Marburg entry 17.3%[17.8 µM].
CN(C)CCc1cc2c(c3c1ccc1ccccc13)OCO2 was read as Lassa entry inconclusive and Marburg entry 12.6µM*.
COc1cccc([C@@H]2Oc3ccc(Br)cc3C(=O)[C@@H]2OC(=O)Nc2cc(OC)c(OC)c(OC)c2)c1 was read as Lassa entry -10.3%[8.59 µM] and Marburg entry 5.2%[8.59 µM].
For C=CC[C@]1(C(=O)OC)C=C[C@H](C)[C@@H](c2ccccc2)N1C(=O)C(F)(F)F the results were Lassa entry 9.7%[8.59 µM] and Marburg entry -15.4%[8.59 µM].
`OC(CCN1CCCCC1)(c1ccccc1)C1CC2C=CC1C2` (configuration not stated) gave Lassa entry 22.4µM*! and Marburg entry 10µM*.
For C[C@H]1[C@@H](c2ccccc2)Oc2c(Cl)cccc2S(=O)(=O)N1Cc1ccc(Cl)cc1 the results were Lassa entry -8.1% and Marburg entry -24.3%.
CCN1C(=NCc2ccc3c(c2)OCO3)NC(c2ccccc2)C(C(=O)OC)=C1C (configuration not stated) was read as Lassa entry -3.6%[8.59 µM] and Marburg entry -18.1%[8.59 µM].
O=C1OC2(CCCCC2)CC2=C1[C@H]1O[C@](CCCCN3C(=O)c4ccccc4C3=O)(Cc3ccccc31)O2 was read as Lassa entry -20.7%[8.59 µM] and Marburg entry inconclusive.
Screening COC1=CC(=O)C=C(OC)C1=O returned Lassa entry 10µM* and Marburg entry 7.08µM*.
For CC1(C)N=C(N)N=C(N)N1c1ccc(Cl)cc1 the results were Lassa entry 11.2µM* and Marburg entry 7.08µM*.
`c1ccc(C2(c3ccccc3)CC2C2=NCCN2)cc1` (configuration not stated) gave Lassa entry 1.6% and Marburg entry 1.7%.
For C[C@]12CCC3c4ccc(O)cc4CCC3[C@@H]1CCC2=O (some centres not stated) the results were Lassa entry -16.9%[17.8 µM] and Marburg entry 15.5%[17.8 µM].
Screening CN1CCC[C@H]1c1cccnc1 returned Lassa entry 6.9% and Marburg entry 6.1%.
`COc1cc(=O)n2c(c1C(=O)NCc1ccco1)CCN(Cc1cccc(C(F)(F)F)c1)CC2` gave Lassa entry -10.6% and Marburg entry inconclusive.
COC(=O)C[C@H]1c2ccccc2[C@@H]2C(=C[C@@H](C)[C@H]3C(=O)NC(=O)[C@H]32)N1C(=O)OC was read as Lassa entry -6.3%[8.59 µM] and Marburg entry 2.7%[8.59 µM].
`COc1cc(O)cc(/C=C/c2ccccc2)c1` gave Lassa entry -29.1% and Marburg entry -11.8%.
`C[C@@H]1O[C@@H](O[C@H]2CC[C@]3(C=O)C4CC[C@]5(C)[C@@H](C6=CC(=O)OC6)CC[C@]5(O)[C@@H]4CC[C@]3(O)C2)[C@H](O)[C@H](O)[C@H]1O` (some centres not stated) gave Lassa entry 0.112µM* and Marburg entry 0.1µM*.
For CCOC(=O)[C@@H]1CSCCS(=O)(=O)N1C(=O)c1ccc(Br)cc1 the results were Lassa entry 10.5% and Marburg entry 12.8%.
Screening COc1cc([C@@H]2c3cc4c(cc3[C@@H](O[C@@H]3O[C@@H]5CO[C@@H](C)O[C@H]5[C@H](O)[C@H]3O)[C@H]3COC(=O)[C@H]23)OCO4)cc(OC)c1O returned Lassa entry 1.12µM* and Marburg entry inconclusive.
`CCCNC(=O)OC[C@H]1O[C@H](CCON=C2[C@H]3CCn4c(=O)n(-c5ccccc5)c(=O)n4[C@@H]3[C@H](O)[C@@H]3O[C@H]23)C=C[C@H]1Oc1ccc(OC)cc1` gave Lassa entry -12.1%[8.59 µM] and Marburg entry 32.5%[8.59 µM].
Screening CO[C@H]1[C@@H](O)C[C@H](O[C@H]2[C@@H](O)C[C@H](O[C@H]3[C@@H](O)C[C@H](O[C@H]4CC[C@@]5(C)[C@H](CC[C@@H]6[C@@H]5C[C@@H](O)[C@]5(C)[C@@H](C7=CC(=O)OC7)CC[C@]65O)C4)O[C@@H]3C)O[C@@H]2C)O[C@@H]1C returned Lassa entry inconclusive and Marburg entry 7.08µM*.
NC(=O)c1cccc(Nc2nccc(Nc3cccc4[nH]ncc34)n2)c1 was read as Lassa entry -16.0% and Marburg entry inconclusive.
For CC12CCC3c4ccc(O)cc4CCC3C1CCC2O (configuration not stated) the results were Lassa entry inconclusive and Marburg entry 3.7%.
c1ccc2sc(C3(NCC4CC4)CCCCC3)cc2c1 was read as Lassa entry inconclusive and Marburg entry 14.1µM*.
For C=CCCN(Cc1ccc(C)cc1)S(=O)(=O)C=C the results were Lassa entry 26.4% and Marburg entry 18.7%.
For COC1C(O)C(OC2CC[C@]3(C=O)C4C(OC(C)=O)C[C@@]5(C)C(C6=CC(=O)OC6)CC[C@]5(O)C4CC[C@]3(O)C2)OC(C)C1OC(C)=O (some centres not stated) the results were Lassa entry 0.4% and Marburg entry -13.3%.
`COc1ccc2[nH]cc(CCN(C)C)c2c1` gave Lassa entry 1.5% and Marburg entry -13.0%.
For O=C(C=Cc1ccccc1)Nc1cccc(C(=O)NCCCCc2ccccc2)c1 the results were Lassa entry 9.4% and Marburg entry inconclusive.
For Nc1c(N=Nc2ccc(-c3ccc(N=Nc4cc(S(=O)(=O)O)c5ccccc5c4N)cc3)cc2)cc(S(=O)(=O)O)c2ccccc12 the results were Lassa entry 0.4% and Marburg entry 12.6µM*.
`Oc1ccc(OCc2ccccc2)cc1` gave Lassa entry inconclusive and Marburg entry -25.2%[17.8 µM].
For CC(=O)C1CCC2C3CCC4=CC(=O)CC[C@@]4(C)C3CC[C@]12C (some centres not stated) the results were Lassa entry 9.3% and Marburg entry 22.4µM*.
For CC12C=CC(=O)C=C1CCC1C2=CCC2(C)C1CC[C@@H]2C(=O)CN1CCN(c2cc(N3CCCC3)nc(N3CCCC3)n2)CC1 (some centres not stated) the results were Lassa entry 4.1% and Marburg entry 17.8µM*!.
